# Results as given in article PMC7862700, “An all-to-all approach to the identification of sequence-specific readers for epigenetic DNA modifications on cytosine”.
# Tests used:
# Assay in all cases: DAPPL (digital affinity profiling via proximity ligation, sequencing); 10 mM Tris-HCl pH 7.5, 50 mM NaCl, 1 mM DTT, 4% glycerol, room temperature, 30 min; GST-TFs on glutathione beads, 16-mer random dsDNA library, 0.1% formaldehyde crosslink after washing; high values mean tight binding
# Details in all cases: protein: recombinant; tags: N-terminal GST; dsDNA, one strand shown
# [1] = target: T1, FLI1 (Homo sapiens, UniProt Q01543 1-452)
# T1 sequence: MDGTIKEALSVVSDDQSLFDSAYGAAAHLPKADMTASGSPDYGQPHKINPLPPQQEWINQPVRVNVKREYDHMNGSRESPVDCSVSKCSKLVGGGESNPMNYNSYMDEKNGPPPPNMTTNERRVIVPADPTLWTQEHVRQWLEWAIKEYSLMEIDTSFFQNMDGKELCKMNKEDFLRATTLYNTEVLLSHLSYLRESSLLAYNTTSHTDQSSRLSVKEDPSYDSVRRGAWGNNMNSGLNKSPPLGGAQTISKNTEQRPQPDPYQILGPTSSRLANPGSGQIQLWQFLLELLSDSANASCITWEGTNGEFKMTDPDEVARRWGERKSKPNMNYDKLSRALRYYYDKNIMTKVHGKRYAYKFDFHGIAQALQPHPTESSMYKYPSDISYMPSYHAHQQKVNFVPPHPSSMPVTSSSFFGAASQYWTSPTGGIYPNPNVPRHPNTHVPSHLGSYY
# Summary of the method: (§1)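 Pools were built from human transcription factors expressed in yeast as GST fusions, captured on glutathione beads and DNA-barcoded, along with a tag-only sample. Incubation with 200 nmole of a 16-mer random double-stranded DNA library lasted 30 min at room temperature in Tris/NaCl/DTT/glycerol buffer, and was followed by washing, 0.1% formaldehyde crosslinking, proximity ligation, PCR amplification and Illumina NextSeq500 sequencing. Binding signal is the quotient of each hexamer's read frequency for a factor and its frequency for the tag-only sample.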
# [2] = target: T2, ELK1 (Homo sapiens, UniProt P19419 1-428)
# T2 sequence: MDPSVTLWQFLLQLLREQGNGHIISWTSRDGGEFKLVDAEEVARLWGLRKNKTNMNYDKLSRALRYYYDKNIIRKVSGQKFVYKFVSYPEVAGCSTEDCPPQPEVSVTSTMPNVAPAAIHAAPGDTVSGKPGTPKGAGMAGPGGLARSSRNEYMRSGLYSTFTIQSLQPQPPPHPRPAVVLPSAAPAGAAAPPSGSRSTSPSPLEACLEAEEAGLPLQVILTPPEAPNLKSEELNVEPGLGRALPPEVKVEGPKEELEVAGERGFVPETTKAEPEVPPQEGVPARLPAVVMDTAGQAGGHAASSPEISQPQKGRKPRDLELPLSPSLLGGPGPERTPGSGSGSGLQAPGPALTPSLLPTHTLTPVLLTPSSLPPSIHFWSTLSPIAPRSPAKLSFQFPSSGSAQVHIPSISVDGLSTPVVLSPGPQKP
# Summary of the method: as §1
# [3] = target: T3, GABPA (Homo sapiens, UniProt Q06546 1-454)
# T3 sequence: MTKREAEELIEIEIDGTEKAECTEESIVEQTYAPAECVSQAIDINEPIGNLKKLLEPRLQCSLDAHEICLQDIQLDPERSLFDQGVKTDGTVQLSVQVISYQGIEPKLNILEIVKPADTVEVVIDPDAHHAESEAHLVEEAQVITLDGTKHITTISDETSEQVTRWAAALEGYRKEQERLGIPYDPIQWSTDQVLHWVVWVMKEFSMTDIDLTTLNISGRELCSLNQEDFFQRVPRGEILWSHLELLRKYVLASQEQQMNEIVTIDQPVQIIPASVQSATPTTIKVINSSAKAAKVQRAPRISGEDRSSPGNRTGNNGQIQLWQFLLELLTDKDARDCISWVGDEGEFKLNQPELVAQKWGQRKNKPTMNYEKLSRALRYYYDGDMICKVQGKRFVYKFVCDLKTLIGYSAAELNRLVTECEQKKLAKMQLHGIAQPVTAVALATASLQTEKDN
# Summary of the method: as §1
# [4] = target: T4, ERG (Homo sapiens, UniProt P11308 1-479)
# T4 sequence: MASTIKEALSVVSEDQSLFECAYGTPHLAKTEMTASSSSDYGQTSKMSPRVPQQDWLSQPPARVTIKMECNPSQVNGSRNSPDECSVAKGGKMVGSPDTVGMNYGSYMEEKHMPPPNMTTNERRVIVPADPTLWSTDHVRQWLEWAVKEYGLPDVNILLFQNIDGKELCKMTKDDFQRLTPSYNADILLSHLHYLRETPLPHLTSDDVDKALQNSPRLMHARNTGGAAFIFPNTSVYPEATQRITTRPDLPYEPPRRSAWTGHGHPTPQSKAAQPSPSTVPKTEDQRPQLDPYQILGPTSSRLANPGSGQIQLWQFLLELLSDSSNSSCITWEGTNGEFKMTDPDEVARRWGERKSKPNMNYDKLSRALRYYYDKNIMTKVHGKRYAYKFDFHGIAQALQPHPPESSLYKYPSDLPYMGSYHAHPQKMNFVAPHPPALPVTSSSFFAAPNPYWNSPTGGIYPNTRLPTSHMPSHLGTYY
# Summary of the method: as §1
# [5] = target: ELF1 (Homo sapiens, UniProt P32519 1-619)
# Summary of the method: as §1
# [6] = target: T5, EHF (Homo sapiens, UniProt Q9NZC4 1-300)
# T5 sequence: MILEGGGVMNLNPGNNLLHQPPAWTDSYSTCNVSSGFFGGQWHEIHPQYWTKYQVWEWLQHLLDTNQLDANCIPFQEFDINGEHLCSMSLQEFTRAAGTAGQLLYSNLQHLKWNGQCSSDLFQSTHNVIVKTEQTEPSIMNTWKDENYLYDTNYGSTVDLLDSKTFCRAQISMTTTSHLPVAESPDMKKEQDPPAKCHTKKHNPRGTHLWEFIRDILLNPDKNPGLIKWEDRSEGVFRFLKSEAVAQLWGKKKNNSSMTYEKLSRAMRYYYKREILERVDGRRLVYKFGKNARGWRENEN
# Summary of the method: as §1
# [7] = target: SPI1 (Homo sapiens, UniProt P17947 1-270)
# Summary of the method: as §1
# [8] = target: SPIB (Homo sapiens, UniProt Q01892 1-262)
# Summary of the method: as §1
# [9] = target: T6, ELK3 (Homo sapiens, UniProt P41970 1-407)
# T6 sequence: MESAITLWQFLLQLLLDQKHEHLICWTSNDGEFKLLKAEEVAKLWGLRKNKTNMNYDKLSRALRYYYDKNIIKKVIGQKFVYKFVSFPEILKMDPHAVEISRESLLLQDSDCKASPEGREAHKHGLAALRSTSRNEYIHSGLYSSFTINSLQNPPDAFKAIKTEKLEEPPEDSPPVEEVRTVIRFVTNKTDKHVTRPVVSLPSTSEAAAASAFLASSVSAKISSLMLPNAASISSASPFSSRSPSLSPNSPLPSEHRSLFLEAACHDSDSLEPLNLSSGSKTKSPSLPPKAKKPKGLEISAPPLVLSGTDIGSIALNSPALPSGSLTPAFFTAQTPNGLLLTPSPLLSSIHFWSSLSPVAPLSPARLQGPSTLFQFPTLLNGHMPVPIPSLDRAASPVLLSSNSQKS
# Summary of the method: as §1
# [10] = target: T7, FEV (Homo sapiens, UniProt Q99581 1-238)
# T7 sequence: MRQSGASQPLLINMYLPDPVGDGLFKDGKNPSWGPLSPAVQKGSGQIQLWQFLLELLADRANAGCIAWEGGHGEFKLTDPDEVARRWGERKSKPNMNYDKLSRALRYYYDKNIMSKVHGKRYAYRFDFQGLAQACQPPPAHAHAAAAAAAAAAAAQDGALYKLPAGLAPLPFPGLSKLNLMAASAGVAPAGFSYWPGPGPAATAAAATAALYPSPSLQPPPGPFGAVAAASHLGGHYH
# Summary of the method: as §1
# [11] = target: ETV5 (Homo sapiens, UniProt P41161 1-510)
# Summary of the method: as §1
# [12] = target: T8, SPIC (Homo sapiens, UniProt Q8N5J4 1-248)
# T8 sequence: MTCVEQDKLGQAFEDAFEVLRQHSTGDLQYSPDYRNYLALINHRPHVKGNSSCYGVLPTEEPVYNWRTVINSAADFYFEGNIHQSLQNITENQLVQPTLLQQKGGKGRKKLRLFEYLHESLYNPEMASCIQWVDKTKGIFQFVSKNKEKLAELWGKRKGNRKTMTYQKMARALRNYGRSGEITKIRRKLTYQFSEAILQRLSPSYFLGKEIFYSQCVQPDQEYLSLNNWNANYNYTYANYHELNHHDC
# Summary of the method: as §1
# [13] = target: ELF4 (Homo sapiens, UniProt Q99607 1-663)
# Summary of the method: as §1
# [14] = target: T9, ELK4 (Homo sapiens, UniProt P28324-2 1-405)
# T9 sequence: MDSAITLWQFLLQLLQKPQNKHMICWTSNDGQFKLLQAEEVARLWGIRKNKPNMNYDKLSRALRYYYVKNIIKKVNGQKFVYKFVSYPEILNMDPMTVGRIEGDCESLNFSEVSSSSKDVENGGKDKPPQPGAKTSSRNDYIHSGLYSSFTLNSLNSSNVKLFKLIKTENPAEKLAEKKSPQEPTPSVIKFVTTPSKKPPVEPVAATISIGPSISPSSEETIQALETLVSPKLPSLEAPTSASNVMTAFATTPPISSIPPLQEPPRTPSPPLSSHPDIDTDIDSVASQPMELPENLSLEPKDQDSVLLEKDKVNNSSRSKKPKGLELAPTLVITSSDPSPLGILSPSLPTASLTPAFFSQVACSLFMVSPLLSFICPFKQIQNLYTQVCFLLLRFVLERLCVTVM
# Summary of the method: as §1
# [15] = target: T10, ETV2 (Homo sapiens, UniProt O00321 1-342)
# T10 sequence: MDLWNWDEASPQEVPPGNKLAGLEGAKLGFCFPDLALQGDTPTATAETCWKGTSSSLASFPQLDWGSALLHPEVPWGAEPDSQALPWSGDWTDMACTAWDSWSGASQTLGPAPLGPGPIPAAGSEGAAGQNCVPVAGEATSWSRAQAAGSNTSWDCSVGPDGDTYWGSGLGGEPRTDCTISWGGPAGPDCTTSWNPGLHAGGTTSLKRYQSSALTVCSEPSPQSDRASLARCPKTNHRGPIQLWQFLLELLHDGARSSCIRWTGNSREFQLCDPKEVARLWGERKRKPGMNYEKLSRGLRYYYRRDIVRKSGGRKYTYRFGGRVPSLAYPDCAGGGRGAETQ
# Summary of the method: as §1
# [16] = target: T11, ELF3 (Homo sapiens, UniProt P78545 1-371)
# T11 sequence: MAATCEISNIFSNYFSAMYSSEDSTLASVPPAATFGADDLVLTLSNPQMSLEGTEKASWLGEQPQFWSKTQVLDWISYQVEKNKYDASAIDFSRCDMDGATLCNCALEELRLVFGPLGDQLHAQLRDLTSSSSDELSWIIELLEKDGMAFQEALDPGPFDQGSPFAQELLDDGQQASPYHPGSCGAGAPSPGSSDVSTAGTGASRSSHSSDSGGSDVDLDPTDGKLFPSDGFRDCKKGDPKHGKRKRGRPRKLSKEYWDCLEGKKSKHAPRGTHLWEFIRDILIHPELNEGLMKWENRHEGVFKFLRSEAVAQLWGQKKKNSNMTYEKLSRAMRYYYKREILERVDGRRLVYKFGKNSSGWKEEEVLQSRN
# Summary of the method: as §1
# [17] = target: ETV1 (Homo sapiens, UniProt P50549 1-477)
# Summary of the method: as §1
# Sequence of SPIB (Q01892 whole entry): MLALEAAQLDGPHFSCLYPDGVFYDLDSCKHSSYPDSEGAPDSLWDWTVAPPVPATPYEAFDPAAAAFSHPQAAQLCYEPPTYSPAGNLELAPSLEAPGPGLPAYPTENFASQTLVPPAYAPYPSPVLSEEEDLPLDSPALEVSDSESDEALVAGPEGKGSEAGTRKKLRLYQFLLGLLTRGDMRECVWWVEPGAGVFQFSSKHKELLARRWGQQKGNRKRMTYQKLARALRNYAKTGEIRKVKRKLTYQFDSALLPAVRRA
# Sequence of ELF4 (Q99607 whole entry): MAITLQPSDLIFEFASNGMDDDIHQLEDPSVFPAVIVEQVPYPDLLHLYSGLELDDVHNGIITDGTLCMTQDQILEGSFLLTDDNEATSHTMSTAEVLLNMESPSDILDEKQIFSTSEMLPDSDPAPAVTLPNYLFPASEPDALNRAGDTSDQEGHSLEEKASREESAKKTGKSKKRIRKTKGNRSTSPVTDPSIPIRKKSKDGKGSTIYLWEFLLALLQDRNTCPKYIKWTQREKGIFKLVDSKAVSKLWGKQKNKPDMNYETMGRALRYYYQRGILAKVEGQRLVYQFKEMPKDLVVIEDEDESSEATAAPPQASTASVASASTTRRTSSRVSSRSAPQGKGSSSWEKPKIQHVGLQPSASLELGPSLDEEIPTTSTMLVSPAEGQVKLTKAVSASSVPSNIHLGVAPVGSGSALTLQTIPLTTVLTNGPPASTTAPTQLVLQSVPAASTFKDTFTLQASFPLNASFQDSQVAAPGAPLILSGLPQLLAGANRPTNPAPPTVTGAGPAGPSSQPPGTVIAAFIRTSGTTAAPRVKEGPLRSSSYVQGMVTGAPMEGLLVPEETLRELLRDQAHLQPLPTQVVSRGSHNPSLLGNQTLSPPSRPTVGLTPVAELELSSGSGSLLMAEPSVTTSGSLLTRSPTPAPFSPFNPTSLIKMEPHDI
# Sequence of ELF1 (P32519 whole entry): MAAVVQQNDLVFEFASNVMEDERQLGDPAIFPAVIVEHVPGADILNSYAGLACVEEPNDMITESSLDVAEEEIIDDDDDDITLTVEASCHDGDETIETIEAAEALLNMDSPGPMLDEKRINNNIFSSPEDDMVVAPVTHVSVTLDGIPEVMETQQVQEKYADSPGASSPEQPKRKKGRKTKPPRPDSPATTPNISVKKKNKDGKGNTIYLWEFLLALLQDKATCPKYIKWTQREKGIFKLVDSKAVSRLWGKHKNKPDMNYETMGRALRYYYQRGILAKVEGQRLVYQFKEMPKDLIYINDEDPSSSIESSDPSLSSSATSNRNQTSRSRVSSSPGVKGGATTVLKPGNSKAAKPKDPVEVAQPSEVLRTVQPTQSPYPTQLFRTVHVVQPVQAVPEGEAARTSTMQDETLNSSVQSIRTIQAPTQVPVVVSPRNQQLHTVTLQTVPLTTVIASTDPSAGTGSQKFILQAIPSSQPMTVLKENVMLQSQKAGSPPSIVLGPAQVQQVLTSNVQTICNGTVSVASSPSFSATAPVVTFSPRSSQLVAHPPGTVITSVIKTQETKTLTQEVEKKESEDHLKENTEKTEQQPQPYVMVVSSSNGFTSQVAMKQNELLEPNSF
# Sequence of ETV5 (P41161 whole entry): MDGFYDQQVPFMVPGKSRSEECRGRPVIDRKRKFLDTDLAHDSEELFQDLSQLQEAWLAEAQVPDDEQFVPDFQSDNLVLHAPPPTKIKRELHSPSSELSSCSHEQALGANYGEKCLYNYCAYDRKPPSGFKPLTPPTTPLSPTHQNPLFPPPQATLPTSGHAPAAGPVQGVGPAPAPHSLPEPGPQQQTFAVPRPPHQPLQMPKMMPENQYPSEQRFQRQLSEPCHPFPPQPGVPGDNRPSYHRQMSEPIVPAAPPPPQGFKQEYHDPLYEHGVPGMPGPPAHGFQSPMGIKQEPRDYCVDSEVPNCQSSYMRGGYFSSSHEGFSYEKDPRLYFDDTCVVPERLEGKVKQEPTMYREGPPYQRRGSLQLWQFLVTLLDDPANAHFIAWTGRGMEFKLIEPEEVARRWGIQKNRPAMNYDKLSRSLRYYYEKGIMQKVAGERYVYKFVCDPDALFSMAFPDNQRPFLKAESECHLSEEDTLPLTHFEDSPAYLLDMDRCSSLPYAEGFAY
# Sequence of ETV1 (P50549 whole entry): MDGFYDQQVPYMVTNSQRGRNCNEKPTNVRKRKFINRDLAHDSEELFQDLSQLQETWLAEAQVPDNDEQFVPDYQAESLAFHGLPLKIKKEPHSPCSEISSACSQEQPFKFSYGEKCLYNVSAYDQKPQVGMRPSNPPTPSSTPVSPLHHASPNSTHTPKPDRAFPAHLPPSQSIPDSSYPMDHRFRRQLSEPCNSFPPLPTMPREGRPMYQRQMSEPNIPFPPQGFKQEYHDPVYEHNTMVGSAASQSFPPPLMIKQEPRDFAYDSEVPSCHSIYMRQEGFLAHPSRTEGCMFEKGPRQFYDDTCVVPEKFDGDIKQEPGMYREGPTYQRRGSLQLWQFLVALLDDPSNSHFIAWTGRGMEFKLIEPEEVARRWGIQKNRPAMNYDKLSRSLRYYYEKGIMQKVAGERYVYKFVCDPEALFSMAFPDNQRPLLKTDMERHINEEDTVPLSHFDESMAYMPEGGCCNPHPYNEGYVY
Sequence,binding signal [1],binding signal [2],binding signal [3],binding signal [4],binding signal [5],binding signal [6],binding signal [7],binding signal [8],binding signal [9],binding signal [10],binding signal [11],binding signal [12],binding signal [13],binding signal [14],binding signal [15],binding signal [16],binding signal [17]
TGGTGT,"1.28 fold enrichment (6-mer frequency, TF over GST control)","1.18 fold enrichment (6-mer frequency, TF over GST control)","1.35 fold enrichment (6-mer frequency, TF over GST control)","1.33 fold enrichment (6-mer frequency, TF over GST control)","1.33 fold enrichment (6-mer frequency, TF over GST control)","1.31 fold enrichment (6-mer frequency, TF over GST control)","1.23 fold enrichment (6-mer frequency, TF over GST control)","1.18 fold enrichment (6-mer frequency, TF over GST control)","1.4 fold enrichment (6-mer frequency, TF over GST control)","1.14 fold enrichment (6-mer frequency, TF over GST control)","1.26 fold enrichment (6-mer frequency, TF over GST control)","1.09 fold enrichment (6-mer frequency, TF over GST control)","1.34 fold enrichment (6-mer frequency, TF over GST control)","1.31 fold enrichment (6-mer frequency, TF over GST control)","1.45 fold enrichment (6-mer frequency, TF over GST control)","1.25 fold enrichment (6-mer frequency, TF over GST control)","1.2 fold enrichment (6-mer frequency, TF over GST control)"
TGCACC,"1.12 fold enrichment (6-mer frequency, TF over GST control)","1.16 fold enrichment (6-mer frequency, TF over GST control)","1.25 fold enrichment (6-mer frequency, TF over GST control)","1.09 fold enrichment (6-mer frequency, TF over GST control)","1.2 fold enrichment (6-mer frequency, TF over GST control)","1.25 fold enrichment (6-mer frequency, TF over GST control)","1.16 fold enrichment (6-mer frequency, TF over GST control)","1.15 fold enrichment (6-mer frequency, TF over GST control)","1.16 fold enrichment (6-mer frequency, TF over GST control)","1.23 fold enrichment (6-mer frequency, TF over GST control)","1.12 fold enrichment (6-mer frequency, TF over GST control)","1.14 fold enrichment (6-mer frequency, TF over GST control)","1.19 fold enrichment (6-mer frequency, TF over GST control)","1.3 fold enrichment (6-mer frequency, TF over GST control)","1.13 fold enrichment (6-mer frequency, TF over GST control)","1.21 fold enrichment (6-mer frequency, TF over GST control)","1.13 fold enrichment (6-mer frequency, TF over GST control)"
